LAP4 TOR yeast = alters LAP4-GFP fluorescence in TOR pathway yeast screen; S. cerevisiae LAP4-GFP multiplex, flow cytometry GFP, 3 h; median GFP as percent of DMSO wells; GFP response vs DMSO, % at 10 µM; 320,000 compounds, 0.34% hits; AID 2023;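 active = GFP response vs DMSO above a set limit, about the screen mean plus 3 SD, cut at about 150% in these data; inconclusive = under 70 cell events counted for the yeast strain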
MEP2-GFP yeast = yeast TOR pathway MEP2-GFP modulation; S. cerevisiae MEP2-GFP strain, flow cytometry GFP, 3 h; 100% = DMSO control level; GFP response vs DMSO, % at 10 µM; 330,000 compounds, 0.51% hits; AID 2016;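 active = GFP response versus DMSO above a set limit, roughly screen mean plus 3 SD, cut at about 180% in these data; inconclusive = fewer than 70 cells counted for a yeast strain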;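 note: median GFP fluorescence of the barcode-gated MEP2-GFP cells per well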
Pemphigus Ab inh = inhibitors of pemphigus antibody binding to human desmoglein-3 | DSG3-coupled beads, scFv-anti-DSG3-GFP binding, flow cytometry; hits give low values | P32926 | AID 588358 | binding (percent of control), % at 10 µM | 310,000 compounds, 0.48% hits;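 active = binding more than 3 SD below its plate's average and above zero; inconclusive = below that plate limit but binding exactly zero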;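 note: hits lower antibody fragment binding to DSG3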
CIT2 TOR yeast = yeast TOR pathway CIT2-GFP modulation; 320,000 compounds, 0.065% hits; GFP response vs DMSO, % at 10 µM; S. cerevisiae CIT2-GFP strain, flow cytometry, 3 h; 100 means same as DMSO wells;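 active = GFP response relative to DMSO above a set limit, near the screen mean plus 3 SD, cut at about 150% in these data; inconclusive = Fewer than 70 cells measured for a yeast strain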;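 note: ratio of well median GFP fluorescence to mean of DMSO wells on the plate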
RPL19A-GFP yeast = yeast TOR pathway RPL19A-GFP modulation | 330,000 compounds, 0.3% hits | percent response vs DMSO, % at 10 µM | AID 2025 | S. cerevisiae RPL19A-GFP strain, flow cytometry, 3 h; hits give low values;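 active = percent response vs DMSO below 50%; inconclusive = fewer than 70 events counted for the yeast strain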;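 note: median channel GFP fluorescence of the barcoded RPL19A-GFP strain; ratio of sample median GFP to plate DMSO average so 100% = DMSO; lower means less RPL19A-GFP as with rapamycin TOR inhibition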
AGP1-GFP MLPCN = modulators of TOR pathway AGP1-GFP in S. cerevisiae; S. cerevisiae AGP1-GFP multiplex flow cytometry, 3 h; GFP as percent of DMSO wells; GFP response vs DMSO, % at 10 µM; 320,000 compounds, 0.02% hits; AID 2066;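 active = GFP response relative to DMSO above a set limit, near screen average plus 3 SD, cut at about 150% in these data; inconclusive = fewer than 70 cells counted for the yeast strain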;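 note: median GFP channel fluorescence of the gated AGP1 strain per well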
* hit, by the source's call; ? = inconclusive; . = no result shown; [ ] = another dose, or the depositor's remark. Only some compounds are listed: those with a hit (about 1.2% of all), similar ones and a draw of the others.

SMILES | LAP4 TOR yeast | MEP2-GFP yeast | Pemphigus Ab inh | CIT2 TOR yeast | RPL19A-GFP yeast | AGP1-GFP MLPCN
CN1C(=O)/C(=C/c2cccn2-c2ccc3ccccc3c2)C(=O)NC1=S | 113 | 94 | 79 | 88 | 90 | 50
O=c1[nH]c(=S)[nH]c(O)c1/C=C1/C=c2ccccc2=N1 | 103 | 128 | 83* | 116 | 103 | 104
COc1ccc2c3c1OC1C(=O)CC[C@@]4(O)[C@@H](C2)N(CC2CC2)CC[C@]314 (stereo partly drawn) | 105 | 104 | 105 | 99 | 100 | 100
Cc1cc(C=C2C(=O)N(C)C(=S)N(C)C2=O)c(C)n1-c1ccncc1 | 157* | 108 | 107 | 59 | 84 | 105
Clc1ccc(CNCCc2ccc3c(c2)OCO3)cc1 | 85 | 102 | 98 | 99 | 105 | 105
CN(C)CC1CSCCC1(O)c1ccc(Cl)cc1 (stereo not drawn) | 91 | 205*[may fluoresce violet] | 99 | ? | 45*[may fluoresce violet] | ?
Cc1ccc(/C=C2\C(=O)NC(=O)N(CC3CCCO3)C2=O)s1 (stereo not drawn) | 191* | 84 | 100 | 54 | 88 | 76
COc1cc(/C=C/C(=O)c2c(O)n(CCc3ccccc3)c(=O)[nH]c2=O)ccc1O | 125 | 585* | 105 | 105 | 117 | 74
CN1C(=O)C(=Cc2ccc(SC3CCCCC3)o2)C(=O)N(C)C1=O | 151* | 92 | 82 | 83 | 95 | 92
O=c1[nH]c(=O)n(-c2ccccc2Cl)c(O)c1C=NCCN1CCCCC1 | 110 | 105 | 92 | 106 | 102 | 103
CC1=NCCc2c1[nH]c1cc(O)ccc21 | 91 | 197*[may fluoresce violet] | 81 | ? | 50 | 62
CC[C@@]1(O)C(=O)OCc2c1cc1n(c2=O)Cc2cc3ccccc3nc2-1 | 160* | 86 | . | 91 | 97 | 81
Cc1cccc2c1=NC(=O)/C(=C/c1c(O)[nH]c(=O)[nH]c1=O)C=2 | 92 | 103 | . | 105 | 106 | 101
Cn1c(O)c(Cc2ccc(OCc3ccccc3)cc2)c(=O)n(C)c1=O | 104 | 113 | 68* | 99 | 108 | 99
CC[n+]1c(/C=C/C=C/c2ccc(N(C)C)cc2)sc2ccccc21 | 366*[may fluoresce red] | 103 | 104 | 103 | ? | 106
COc1ccc(CN2C(=O)C(CC(=O)NCc3ccco3)CC(C(=O)N(C)C)=C2C)cc1 (stereo not drawn) | . | . | 106 | . | . | .
CC(C)c1ccc(NC(=O)CCNC(=O)N2C[C@H]3C[C@@H](C2)c2cccc(=O)n2C3)cc1 | 105 | 104 | 99 | 97 | 98 | 102
CC(=O)OC1N=C(c2ccccc2)c2cc(Br)ccc2NC1=O (stereo not drawn) | 106 | 105 | 102 | 113 | 112 | 114
O=c1[nH]c(=O)n(Cc2ccc(F)cc2)c(O)c1C=NCCN1CCCCC1 | 146 | 179* | . | 111 | 78 | 129
CN(C)CC1CSCCC1(O)c1ccc(C(F)(F)F)cc1 (stereo not drawn) | 95 | 101 | 81 | 94 | 106 | 101
CCCNS(=O)(=O)c1ccc(OCC(=O)N2CCN(Cc3ccc4c(c3)OCO4)CC2)c(C)c1 | 90 | 86 | 102 | 91 | 92 | 104
CCOC(=O)CC1c2ccccc2-n2nncc2CN1CC1CCCCC1 (stereo not drawn) | . | . | 99 | . | . | .
COC(=O)C1=C(c2ccc(Cl)c(C(F)(F)F)c2)C[C@@H]2CC[C@H]1N2C(=O)NCCCOC(C)C | 98 | 99 | 80 | 100 | 94 | 94
COc1ccc(NC(=O)N2C[C@@H]3C[C@@H](C2)c2cccc(=O)n2C3)c(OC)c1 | 105 | 112 | 97 | 114 | 104 | 111
C[N+]1(CC2COC(c3ccco3)O2)CCCCC1 (stereo not drawn) | 62 | 249*[may fluoresce violet] | 100 | ? | 58 | 17
SMILES | LAP4 TOR yeast | MEP2-GFP yeast | Pemphigus Ab inh | CIT2 TOR yeast | RPL19A-GFP yeast | AGP1-GFP MLPCN
COc1cc2c(cc1OC)C(C(=O)NC(C)C)C1CCCCN1C2=O (stereo not drawn) | 113 | 498*[may fluoresce violet] | 89 | ? | 31*[may fluoresce violet] | ?
c1ccc2c(c1)[IH]c1ccccc1-2 | . | . | 107 | . | . | .
O=C1NC(=S)N(c2ccccc2)C(=O)/C1=C/c1ccco1 | 157* | 92 | 112 | 83 | 95 | 85
Cc1cc(C)n(-c2ccc(NN=C(C#N)C#N)cc2)n1 | 100 | 100 | . | 96 | 98 | 95
CC[C@H](C)/C=C(C)/C=C/C1=CC2=C(Cl)C(=O)[C@](C)(OC(C)=O)C(=O)C2=CO1 | 60 | 70 | 89 | ? | 38*[may fluoresce violet] | 12
O=C1NC(=S)NC(=O)C1=Cc1cccn1-c1ccc(O)cc1 | . | . | 66* | . | . | .
COc1ccc2[nH]cc(C3=CCNCC3)c2c1 | 174* | 183* | . | 171* | 109 | 97
CC(=O)OC1N=C(c2ccc(Cl)cc2)c2cc(Br)ccc2NC1=O (stereo not drawn) | 85 | 451*[may fluoresce violet] | . | ? | 58 | 22
N#CC(C#N)=NNc1ccc(-n2ccc(C(F)(F)F)n2)cc1 | 198* | 96 | 117 | 89 | 73 | 69
COc1ccc(CN2C(=O)NC(=O)/C(=C\c3ccco3)C2=O)cc1 | 85 | 102 | 67* | . | 82 | 90
COc1ccc2c3c([nH]c2c1)C(C)=NCC3 | 115 | 259*[may fluoresce violet] | . | ? | 51 | 18
O=C(/C=C/c1ccccc1)c1c(O)n(CCc2ccccc2)c(=O)[nH]c1=O | 93 | 106 | . | 100 | 99 | 91
COC(=O)C1=CO[C@@H](C)[C@@H]2CN(CCc3c[nH]c4ccccc34)CC[C@H]12 | 106 | 94 | 98 | 97 | 98 | 102
COc1ccc(CN2C(=O)NC(=O)/C(=C\c3cc(OC)c(OC)c(OC)c3)C2=O)cc1 | 97 | 95 | 104 | 91 | 95 | 95
CCN(CC)c1ccc(/C=C2\C(=O)NC(=O)N(CC3CCCO3)C2=O)cc1 (stereo not drawn) | 90 | 108 | 109 | 101 | 108 | 108
Cc1ccc(/C=C2/C(=O)NC(=O)N(CCc3ccc(F)cc3)C2=O)o1 | 92 | 95 | 96 | 92 | 95 | 99
COC1=CC(=O)OC(CCc2ccc3c(c2)OCO3)C1 (stereo not drawn) | . | . | 124 | . | . | .
C[C@]12CCC(=O)C=C1C=CC1C2CC[C@@]2(C)C1CC[C@@H]2O (stereo partly drawn) | . | . | 123 | . | . | .
CCN(CC)c1ccc(/C=C/[N+](=O)[O-])cc1 | 160* | 102 | 222 | 92 | 103 | 91
O=C1NC(=O)N(CCc2ccc(F)cc2)C(=O)/C1=C/c1ccco1 | 182* | 97 | . | 100 | 95 | 88
CCOC(=O)C(O)(c1ccc(NC(=S)NC(=O)c2ccc(Cl)cc2Cl)c(C)c1)C(F)(F)F (stereo not drawn) | ? | 215*[may fluoresce violet] | 84 | ? | 28*[may fluoresce violet] | ?
